Results as given in the OligoGym collection.

molecular target: PECR; assay: pooled miR-30 sensor sort-seq; sequence = guide strand; settings: shRNA
Note: reference of the scale not given here.

Row | Sequence | sensor-assay potency score (higher = more potent)
1 | TTCCATACCAACTATAAGCTTT | -0.179
2 | TCTGGGAATAAATAACTCCAGG | -1.4
3 | TTGATCCGTATTCCACTGCAGG | -0.697
4 | TTAAAGGTCTCCTTCATCTTTT | -0.272
5 | TTCATCTTTTTGACAACAGAAA | -1.6
6 | TAGAACTGATGTGTTCAGCAGG | -0.616
7 | TAGTTCTCCACAGCAGTCTGGG | -0.504
8 | TTTGACAACAGAAAGGTCCCCT | 0.815
9 | TTCAATCTCTCCAACTTACGGG | 0.0068
10 | TCAATCTCTCCAACTTACGGGA | -0.32
11 | TATGGGAATGACTCGTGCCTGC | -0.624
12 | TAAACTGCTTTGCACATGTAGA | -1.07

molecular target: PEG10; assay: as above; settings: shRNA

Row | Sequence | sensor-assay potency score (higher = more potent)
13 | TGTCAGCGTAGTGACCTCCTGT | -0.0667
14 | TTGTGCATCAGGTAGTGGGAGC | -1.26
15 | TCTTTCTTTTTCTTCCTGCGTC | -0.141
16 | TAGTTGTGCATCAGGTAGTGGG | -0.718
